Experimental data taken from PubChem BioAssay (NCATS).
The source made the active and inactive calls. A call without a number means that no potency is given here. The call rests on the fitted dose curve; in most records, active means well fitted inhibition curve with a large enough effect; inconclusive means small, poorly fitted or top-dose-only effect; inactive means flat fitted curve, though single readings scatter.

Molecular target: Luciferin 4-monooxygenase (Photinus pyralis) (UniProt P08659)
Test: Primary firefly luciferase (FLuc) qHTS assay for identification of artifact compounds. (AID 1845220); further: nearly all actives have a fitted effect of over 60% in size
Settings: purified firefly luciferase, luminescence, 5 min; series mostly up to 54.1 µM
Summary of the method: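 Enzymatic FLuc inhibition assay: compounds pre-exposed to luciferin/ATP (10 uM each) for 15 min, then purified P. pyralis enzyme at 10 nM added. Read-out: luminescence at 5 min.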

SMILES | Potency | outcome | activity change, negative = inhibition
CC1(C)C[C@H]2C=C(C=O)[C@]3(C(=O)O)C[C@]3(C)[C@H]2C1 | inactive |  | 
C=C1CC[C@]2(C(=O)O[C@@H]3O[C@H](CO)[C@@H](O)[C@H](O)[C@H]3O)CC[C@]3(C)C(=CCC4[C@@]5(C)C[C@H](O)[C@@H](O[C@@H]6O[C@H](C(=O)O)[C@@H](O)[C@H](O)[C@H]6O)[C@](C)(C=O)C5CC[C@]43C)C2C1 (some centres not stated) |  | inactive [at 11.6 µM] | 
O=C(CCCCC1CCCCC1)N1CCC(c2cnc[nH]2)CC1 | inactive |  | 
Nc1ccc(-n2nc(C(F)(F)F)cc2C(F)(F)F)cc1 | inactive |  | 
CC1(C)C2CC[C@@]34CC(CC[C@H]3[C@]2(C)CC[C@@H]1O[C@@H]1O[C@H](CO)[C@@H](O)[C@H](O)[C@H]1O)[C@](C)(O)C4 (some centres not stated) | inactive |  | 
CC(=O)OC1C(O)/C(C)=C\C2C(OC(=O)c3ccccc3)C(C)CC2(OC(C)=O)C(OC(C)=O)C(C)/C=C/C(C)(C)C1OC(C)=O (configuration not stated) | inactive |  | 
CC1=C2CC(O)(C(C)(C)O)C(O[C@@H]3O[C@H](CO)[C@@H](O)[C@H](O)[C@H]3O)CC(C)C2CC1=O (some centres not stated) | inactive |  | 
C=CCC/C=C/C#CCCCCCCCC[C@H]1C(=O)O[C@H](C)[C@@H]1O | inactive |  | 
CC(=O)C1CCC(=O)N1Cc1ccccc1 (configuration not stated) | inactive |  | 
O=C(O)CCc1cccc(O)c1O[C@@H]1O[C@H](CO)[C@@H](O)[C@H](O)[C@H]1O | inactive |  | 
CC(=O)/C=C/[C@H]1[C@](C)(O)[C@@H](O)[C@H](O)C2C(C)(C)CCC[C@@]21C (some centres not stated) | inactive |  | 
C[C@@H]1O[C@@H](O[C@H]2[C@H](O[C@H]3[C@H](O[C@H]4CC[C@@]5(C)C(CC[C@]6(C)C5CC=C5[C@@H]7CC(C)(C)C[C@@H](O)[C@]7(C)CC[C@]56C)[C@@]4(C)CO)O[C@H](C(=O)O)[C@@H](O)[C@@H]3O)O[C@H](C(=O)O)[C@H](O)[C@@H]2O)[C@H](O)[C@H](O)[C@H]1O (some centres not stated) |  |  | 0.9% [at 11.6 µM] (inactive)
COc1ccc(C(=O)NCc2cc(C(C)C)no2)cc1OC1CCN(C)CC1 | inactive |  | 
COc1cc(C(CO)CO[C@@H]2O[C@H](CO)[C@@H](O)[C@H](O)[C@H]2O)ccc1O (some centres not stated) | inactive |  | 
COc1ccc(C2OCC3C(c4cc(OC)c5c(c4)OCO5)OCC23)cc1OC (configuration not stated) | inactive |  | 
CC1(C)CCC[C@@]2(C)[C@H]1[C@H](O)C=C(CO)[C@]2(O)CO | inactive |  | 

SMILES | Potency | outcome | activity change, negative = inhibition
NC(Cc1c[nH]c2ccc(O)cc12)C(=O)O (configuration not stated) | inactive |  | 
C=C1C(O)CCC2(C)CC3(OC)OC(=O)C(C)=C3CC12 (configuration not stated) | inactive |  | 
O=C1NC(=O)/C(=C/c2cccc(C(F)(F)F)c2)S1 | inactive |  | 
CC(=O)NCC1CN(c2ccc(-c3ccc(CNCc4cn[nH]n4)cc3)c(F)c2)C(=O)O1 (configuration not stated) | inactive |  | 
C/C=C(\C)C(=O)OC1C2(O)CC3=C4CC(=O)OC(c5ccoc5)C4(C)CCC3C(C)(C2=O)C(C(OC(C)=O)C(=O)OC)C1(C)C (configuration not stated) | inactive |  | 
CC(=O)/C=C/C1C(C)CC(O[C@@H]2O[C@H](CO)[C@@H](O)[C@H](O)[C@H]2O)CC1(C)C (some centres not stated) | inactive |  | 
CC1(C)Oc2ncnc(N)c2N=C1c1ccc(C2CCC(CC(=O)O)CC2)cc1 (configuration not stated) | inactive |  | 
Cn1cc(Nc2cnccc2C(=O)O)c2cccnc21 | inactive |  | 
COc1cccc(C(=O)NCCNc2nc3cc(C)cc(C)c3cc2C#N)c1 | inactive |  | 
O=C(O)c1ccnc2cc(C(OCC3CCC(F)(F)CC3)c3ccccc3Cl)[nH]c12 (configuration not stated) | inactive |  | 
OC[C@H]1O[C@@H](OCc2ccccc2)[C@H](O)[C@@H](O)[C@@H]1O | inactive |  | 
Cc1ccc(COC(=O)N2CC[C@@H](CNc3ncccn3)[C@@H](F)C2)cc1 | inactive |  | 
C=C1C(OC(C)=O)CCC2(C)CC3(O)OC(=O)C(C)=C3CC12 (configuration not stated) | inactive |  | 
CC1CCC23COC(=O)C2=CC(O)CC3C1(C)CCc1ccoc1 (configuration not stated) | inactive |  | 
C[C@H]1CC[C@@]2(OC1)O[C@H]1CC3C4CC[C@H]5C[C@@H](O[C@@H]6O[C@H](CO)[C@H](O[C@@H]7O[C@H](CO)[C@@H](O)[C@H](O[C@@H]8OC[C@@H](O)[C@H](O)[C@H]8O)[C@H]7O[C@@H]7O[C@H](CO)[C@@H](O)[C@H](O)[C@H]7O)[C@H](O)[C@H]6O)[C@H](O)C[C@]5(C)C4=CC(=O)[C@]3(C)[C@H]1[C@@H]2C (some centres not stated) |  |  | 4.7% [at 11.6 µM] (inactive)
O=C(OCC(O)CO[C@@H]1O[C@H](C(=O)O)[C@@H](O)[C@H](O)[C@H]1O)c1ccccc1 (some centres not stated) | inactive |  | 
